# Results as given in PubChem BioAssay (NCATS).
# Records with an inconclusive call do not appear. Where a call stands in place of a potency, no number is given. Activity calls are given as the source filed them. Unless noted, calls follow the shape of the dose curve; as a rule, active = well fitted curve in the direction sought with a large enough effect; inconclusive = small, poorly fitted or top-dose-only effect, or another doubt; inactive = no such curve, though single readings can be large; an effect the other way counts as inactive or inconclusive. Peptide text beside a SMILES is read from it.
# Experiments:
# [1] = biological target: Transient receptor potential cation channel subfamily V member 1 (Homo sapiens) (UniProt Q8NER1); test: HTS Assay for Compounds that Act as Enhancers of the Vanilloid Receptor 1 (AID 488979); details: TRPV1-expressing cells, enhancer of channel activity, stimulated with capsaicin at EC20; series mostly up to 41.7 µM
# Sequence of Transient receptor potential cation channel subfamily V member 1 (Homo sapiens) (Q8NER1 whole entry, looked up): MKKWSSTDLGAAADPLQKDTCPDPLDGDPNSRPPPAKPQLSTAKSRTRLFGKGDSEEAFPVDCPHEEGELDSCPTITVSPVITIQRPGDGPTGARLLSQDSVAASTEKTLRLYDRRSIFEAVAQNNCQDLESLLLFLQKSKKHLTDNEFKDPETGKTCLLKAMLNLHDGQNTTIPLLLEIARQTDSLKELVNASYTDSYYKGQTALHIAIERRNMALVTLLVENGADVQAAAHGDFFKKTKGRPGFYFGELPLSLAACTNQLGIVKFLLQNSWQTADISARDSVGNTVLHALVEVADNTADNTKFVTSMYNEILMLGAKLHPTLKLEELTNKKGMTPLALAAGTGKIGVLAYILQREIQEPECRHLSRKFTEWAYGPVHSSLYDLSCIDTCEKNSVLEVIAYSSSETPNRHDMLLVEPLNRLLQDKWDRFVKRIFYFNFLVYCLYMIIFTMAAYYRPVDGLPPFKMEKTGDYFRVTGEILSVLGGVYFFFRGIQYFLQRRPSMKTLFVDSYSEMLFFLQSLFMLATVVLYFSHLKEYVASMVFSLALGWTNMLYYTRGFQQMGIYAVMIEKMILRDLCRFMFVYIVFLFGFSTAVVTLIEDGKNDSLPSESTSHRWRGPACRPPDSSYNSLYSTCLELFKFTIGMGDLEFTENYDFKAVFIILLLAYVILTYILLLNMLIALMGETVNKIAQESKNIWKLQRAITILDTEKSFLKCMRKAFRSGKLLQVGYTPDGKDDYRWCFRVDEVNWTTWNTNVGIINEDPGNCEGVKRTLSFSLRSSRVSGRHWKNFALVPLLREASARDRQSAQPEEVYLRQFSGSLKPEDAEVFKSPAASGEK
# How it was run: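 Calcium influx kinetics via Fluo-8 (480/520 nm) in TRPV1-expressing cells, 2000/well cultured overnight at 35.5C. Compound-alone read 3 min (agonist phase), followed by EC20 capsaicin challenge for 2 min (enhancer phase).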
# [2] = biological target: Thyrotropin receptor (Homo sapiens) (UniProt P16473); test: qHTS Assay for Antagonists of the Thyroid Stimulating Hormone Receptor (AID 488980); details: TSHR-expressing cells, cAMP antagonist read-out; series mostly up to 57.5 µM
# Sequence of Thyrotropin receptor (Homo sapiens) (P16473 whole entry, looked up): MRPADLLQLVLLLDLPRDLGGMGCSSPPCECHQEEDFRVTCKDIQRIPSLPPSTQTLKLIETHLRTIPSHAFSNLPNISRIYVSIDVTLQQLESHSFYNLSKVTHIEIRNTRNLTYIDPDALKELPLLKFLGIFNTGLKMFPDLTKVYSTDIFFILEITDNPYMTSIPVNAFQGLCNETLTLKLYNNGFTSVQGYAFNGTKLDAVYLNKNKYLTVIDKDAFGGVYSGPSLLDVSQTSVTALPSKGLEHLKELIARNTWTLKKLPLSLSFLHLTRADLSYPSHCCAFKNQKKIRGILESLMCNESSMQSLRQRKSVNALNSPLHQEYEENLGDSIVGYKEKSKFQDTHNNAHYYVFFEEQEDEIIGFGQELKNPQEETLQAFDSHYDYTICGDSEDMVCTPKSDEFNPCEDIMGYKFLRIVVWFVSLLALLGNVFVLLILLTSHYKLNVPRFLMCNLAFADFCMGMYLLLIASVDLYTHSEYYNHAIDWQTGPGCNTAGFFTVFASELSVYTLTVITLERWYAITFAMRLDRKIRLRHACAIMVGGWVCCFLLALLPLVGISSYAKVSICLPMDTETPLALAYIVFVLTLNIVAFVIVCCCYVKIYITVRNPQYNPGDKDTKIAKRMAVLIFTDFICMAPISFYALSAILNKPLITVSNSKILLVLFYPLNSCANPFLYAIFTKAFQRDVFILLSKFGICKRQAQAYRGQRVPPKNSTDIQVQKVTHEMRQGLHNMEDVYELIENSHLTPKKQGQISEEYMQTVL
# How it was run: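 Inhibition of TSH-stimulated cAMP accumulation was quantified by homogeneous time-resolved FRET in TSHR-transfected HEK293 cells. Agonist: TSH, 4 nM final (EC80).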
# [3] = biological target: D(1A) dopamine receptor (Homo sapiens) (UniProt P21728); test: HTS Assay for Allosteric Agonists of the Human D1 Dopamine Receptor: Primary Screen for Potentiators (AID 488982); details: HEK293 T-REx D1 inducible cells, calcium flux, kinetic fluorescence; series mostly up to 8.37 µM
# How it was run: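 Calcium flux in an inducible, force-coupled HEK293 Trex D1 line (overnight at 30 C): agonist mode is the 180 s kinetic read after compound; potentiator mode is the following 180 s read after dopamine at EC20.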
# [4] = biological target: D(1A) dopamine receptor (Homo sapiens) (UniProt P21728); test: HTS Assay for Allosteric Agonists of the Human D1 Dopamine Receptor: Primary Screen for Antagonists (AID 488983); details: D1 receptor cell assay, antagonist mode, qHTS titration; series mostly up to 41.8 µM;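 also: calcium flux response to an EC80 dopamine challenge measured with no-wash dye; nearly all actives have a fitted effect of over 65% in size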
# How it was run: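 Tetracycline-induced HEK293 T-REx cells expressing force-coupled D1 were plated overnight at 30 C, dye-loaded for calcium, and read kinetically. Compounds were pinned in, then an EC80 dopamine challenge followed after 180 s to reveal antagonism.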
# [5] = biological target: ATP-dependent 6-phosphofructokinase (Trypanosoma brucei brucei) (UniProt O15648); test: qHTS Assay to Find Inhibitors of T. brucei phosphofructokinase: hit validation (AID 492961);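 also: luminescence reports ADP formed as PFK phosphorylates fructose-6-phosphate with ATP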; details: T. brucei PFK, ADP-Glo luminescence; series mostly up to 51.4 µM
# Sequence of ATP-dependent 6-phosphofructokinase (Trypanosoma brucei brucei) (O15648 whole entry, looked up): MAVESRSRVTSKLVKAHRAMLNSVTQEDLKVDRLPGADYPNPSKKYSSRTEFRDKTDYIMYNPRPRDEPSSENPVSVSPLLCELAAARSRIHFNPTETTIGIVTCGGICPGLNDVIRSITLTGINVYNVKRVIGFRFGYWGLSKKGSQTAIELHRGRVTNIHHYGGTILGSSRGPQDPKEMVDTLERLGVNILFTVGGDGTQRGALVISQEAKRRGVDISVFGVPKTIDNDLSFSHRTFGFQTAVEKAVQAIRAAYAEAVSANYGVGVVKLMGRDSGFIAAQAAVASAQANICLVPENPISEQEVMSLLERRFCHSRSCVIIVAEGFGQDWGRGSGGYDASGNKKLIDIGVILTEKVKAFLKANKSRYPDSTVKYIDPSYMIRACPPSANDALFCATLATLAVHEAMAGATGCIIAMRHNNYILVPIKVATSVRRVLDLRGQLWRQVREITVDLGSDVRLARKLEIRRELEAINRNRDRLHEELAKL
# How it was run: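 ADP-Glo luminescence read-out of ADP formed by 1.25 nM PFK from 0.1 mM ATP and 0.5 mM F6P (TEA pH 8.0, 45 min, RT). Compounds titrated; activity normalized to no-enzyme and full-enzyme controls.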
# [6] = Validation screen for small molecules that induce genotoxicity in human embryonic kidney (HEK293T) cells expressing luciferase-tagged ELG1 (AID 493106); details: luminescence; series mostly up to 46.1 µM; also: potency is read from the fitted curve at half-maximal effect
# How it was run: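 HEK293T cells expressing luciferase-tagged ELG1 were exposed to compound or DMSO vehicle for 16 hr at 37 °C, 5% CO2. Genotoxic stress raises ELG1 levels, so increased luciferase signal after ONE-Glo addition and 30 min at room temperature marks hits.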
# [7] = biological target: Thyrotropin-releasing hormone receptor (Homo sapiens) (UniProt P34981); test: qHTS for Small Molecule Agonists and Allosteric Enhancers of Human TRH Receptor: Validation Screen for Agonists (AID 493127;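 active = calcium activation more than 3 SD above the typical response in the agonist read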;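 also: intracellular calcium rise by fluo-8 fluorescence before TRH EC20 addition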); details: TRH receptor agonist cell assay; at 2 µM; stronger effect = higher value
# Sequence of Thyrotropin-releasing hormone receptor (Homo sapiens) (P34981 whole entry, looked up): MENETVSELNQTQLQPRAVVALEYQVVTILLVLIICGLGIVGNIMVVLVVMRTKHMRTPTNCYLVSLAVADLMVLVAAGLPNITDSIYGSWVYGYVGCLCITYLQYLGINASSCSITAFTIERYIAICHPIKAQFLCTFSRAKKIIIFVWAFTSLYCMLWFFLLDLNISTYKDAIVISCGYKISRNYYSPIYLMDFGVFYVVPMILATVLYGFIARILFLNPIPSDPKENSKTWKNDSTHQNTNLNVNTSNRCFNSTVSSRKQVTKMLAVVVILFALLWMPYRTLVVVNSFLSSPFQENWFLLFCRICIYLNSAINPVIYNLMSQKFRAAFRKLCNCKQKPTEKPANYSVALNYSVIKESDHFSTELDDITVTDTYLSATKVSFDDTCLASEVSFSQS
# How it was run: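 TRHR-expressing cells were plated overnight in serum-containing medium, then loaded with fluo-8 calcium dye at room temperature for 30 min–1.5 h. After a 10 s baseline, compound was pin-transferred and calcium fluorescence (ex 480/em 530) read kinetically for agonist response.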
# [8] = biological target: Galactokinase (Homo sapiens) (UniProt P51570); test: qHTS Validation Assay for Inhibitors of Human Galactokinase (GALK) (AID 493189); details: purified human GALK enzyme activity, qHTS 7-point titration; series mostly up to 57.5 µM
# Sequence of Galactokinase (Homo sapiens) (P51570 whole entry, looked up): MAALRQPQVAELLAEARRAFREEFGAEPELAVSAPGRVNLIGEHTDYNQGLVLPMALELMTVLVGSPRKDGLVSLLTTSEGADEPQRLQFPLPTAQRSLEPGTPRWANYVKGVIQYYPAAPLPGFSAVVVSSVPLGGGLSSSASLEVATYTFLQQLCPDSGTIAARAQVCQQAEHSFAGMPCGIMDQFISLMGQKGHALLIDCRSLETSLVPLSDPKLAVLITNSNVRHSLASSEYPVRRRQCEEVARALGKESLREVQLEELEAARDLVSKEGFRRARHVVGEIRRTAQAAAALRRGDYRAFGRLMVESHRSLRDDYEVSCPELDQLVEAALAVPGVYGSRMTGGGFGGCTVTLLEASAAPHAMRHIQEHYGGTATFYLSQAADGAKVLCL
# How it was run: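 Enzyme activity is inferred from ATP consumption: human GALK phosphorylates galactose (100 uM) using 35 uM ATP for 1 h at room temperature, and luciferase-based Kinase-Glo Plus reports unconsumed ATP.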
# [9] = biological target: ATPase family AAA domain-containing protein 5 (Homo sapiens) (UniProt Q96QE3); test: Validation screen for small molecules that inhibit ELG1-dependent DNA repair in human embryonic kidney (HEK293T) cells expressing luciferase-tagged ELG1 (AID 493107); details: HEK293T ELG1-luciferase level, luminescence, 5-fluorouridine co-treatment, 16 h; series mostly up to 46.1 µM;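 also: cells co-treated with the DNA-damaging agent 5-fluorouridine alongside compound; inhibitors lower the ELG1-luciferase luminescence signal; nearly all actives have a fitted effect of over 70% in size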
# Sequence of ATPase family AAA domain-containing protein 5 (Homo sapiens) (Q96QE3 whole entry, looked up, the tested form may be a part): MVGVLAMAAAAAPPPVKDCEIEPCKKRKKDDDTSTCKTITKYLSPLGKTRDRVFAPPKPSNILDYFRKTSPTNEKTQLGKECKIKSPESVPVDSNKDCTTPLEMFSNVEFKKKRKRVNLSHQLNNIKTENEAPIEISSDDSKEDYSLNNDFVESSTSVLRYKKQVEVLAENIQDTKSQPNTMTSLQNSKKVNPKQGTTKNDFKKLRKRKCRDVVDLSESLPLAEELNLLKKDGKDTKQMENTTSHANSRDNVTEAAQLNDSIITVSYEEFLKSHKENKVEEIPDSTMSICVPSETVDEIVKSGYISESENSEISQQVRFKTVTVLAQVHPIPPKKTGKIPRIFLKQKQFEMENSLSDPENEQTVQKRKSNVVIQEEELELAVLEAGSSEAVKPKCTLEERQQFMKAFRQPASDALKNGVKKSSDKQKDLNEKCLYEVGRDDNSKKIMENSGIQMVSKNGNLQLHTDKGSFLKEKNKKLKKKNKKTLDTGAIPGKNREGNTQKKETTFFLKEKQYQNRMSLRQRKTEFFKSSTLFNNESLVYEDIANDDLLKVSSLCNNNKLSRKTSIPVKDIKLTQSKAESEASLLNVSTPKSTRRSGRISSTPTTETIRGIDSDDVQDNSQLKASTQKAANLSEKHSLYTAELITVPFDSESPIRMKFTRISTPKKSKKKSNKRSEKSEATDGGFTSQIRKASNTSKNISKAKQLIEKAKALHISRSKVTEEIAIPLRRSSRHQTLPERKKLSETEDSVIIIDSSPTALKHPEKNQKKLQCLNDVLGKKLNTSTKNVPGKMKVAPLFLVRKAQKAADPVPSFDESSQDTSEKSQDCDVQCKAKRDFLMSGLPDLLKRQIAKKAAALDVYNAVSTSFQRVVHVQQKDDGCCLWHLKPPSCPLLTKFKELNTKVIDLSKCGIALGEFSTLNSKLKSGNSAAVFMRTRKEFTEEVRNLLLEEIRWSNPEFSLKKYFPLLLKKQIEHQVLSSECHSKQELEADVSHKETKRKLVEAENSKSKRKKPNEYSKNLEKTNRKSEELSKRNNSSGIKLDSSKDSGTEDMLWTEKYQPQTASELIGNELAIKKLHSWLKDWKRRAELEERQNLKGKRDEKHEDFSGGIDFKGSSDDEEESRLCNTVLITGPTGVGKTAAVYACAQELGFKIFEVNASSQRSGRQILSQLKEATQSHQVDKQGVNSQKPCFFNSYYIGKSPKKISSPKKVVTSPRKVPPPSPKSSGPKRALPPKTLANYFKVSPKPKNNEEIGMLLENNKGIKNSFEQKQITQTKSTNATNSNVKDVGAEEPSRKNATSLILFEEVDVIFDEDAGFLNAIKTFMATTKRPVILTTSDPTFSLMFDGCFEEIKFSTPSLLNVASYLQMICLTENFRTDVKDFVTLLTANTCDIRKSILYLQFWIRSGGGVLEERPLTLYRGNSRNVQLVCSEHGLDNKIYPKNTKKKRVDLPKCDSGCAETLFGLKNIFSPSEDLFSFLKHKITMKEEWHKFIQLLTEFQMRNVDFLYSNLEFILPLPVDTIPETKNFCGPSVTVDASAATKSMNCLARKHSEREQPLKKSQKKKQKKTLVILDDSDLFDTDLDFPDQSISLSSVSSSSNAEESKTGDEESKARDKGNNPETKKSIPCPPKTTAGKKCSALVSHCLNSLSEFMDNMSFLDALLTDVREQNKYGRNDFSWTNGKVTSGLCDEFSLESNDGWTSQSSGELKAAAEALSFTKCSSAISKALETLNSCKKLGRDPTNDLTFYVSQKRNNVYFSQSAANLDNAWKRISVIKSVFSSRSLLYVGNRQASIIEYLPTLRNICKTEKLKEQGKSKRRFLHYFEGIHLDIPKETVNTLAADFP
# How it was run: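 HEK293T cells expressing luciferase-tagged ELG1 were co-treated with 5-fluorouridine and compound or DMSO for 16 hr at 37 °C, 5% CO2. Luciferase activity was then read with ONE-Glo after 30 min at room temperature; suppressed signal indicates blocked ELG1 function.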
# [10] = Nrf2 qHTS screen for inhibitors: Validation (AID 493153; active = well fitted inhibition curve with a large enough effect in the main read-out, with a control signal flat, not every such curve was filed as active); details: A549 ARE-Fluc reporter, 18-24 h; Potency: luciferase luminescence; viability change: measured here: cytotoxicity max response; luciferase luminescence, at 46.1 µM (top of the series)
# How it was run: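 A549 cells carrying an ARE-driven firefly luciferase reporter, in 5% FBS OPTI-MEM, were treated with compounds in concentration-response for 18-24 h at 37°C. Viability was read by CellTiter-Fluor fluorescence, then Nrf2 activity by luciferase luminescence.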
compound,measurement,setting,value
Cc1c(OCC(F)(F)F)ccnc1CS(=O)c1nc2ccccc2[nH]1 (stereo not given),outcome,[1],inactive
same,outcome,[2],inactive
same,Potency,[3],inactive
same,Potency,[4],inactive
same,outcome,[5],inactive
same,Potency,[6],inactive
same,activation,[7],4.38% (inactive)
same,outcome,[8],inactive
O=c1c(O)c(-c2cc(O)c(O)c(O)c2)oc2cc(O)cc(O)c12,outcome,[1],inactive
same,outcome,[2],inactive
same,Potency,[3],inactive
same,Potency,[6],inactive
same,outcome,[9],inactive
same,activation,[7],1.38% (inactive)
same,Potency,[10],inactive
same,viability change,[10],-7.68%
same,outcome,[8],inactive
O=C1c2ccccc2-c2n[nH]c3cccc1c23,outcome,[1],inactive
same,outcome,[2],inactive
same,Potency,[3],inactive
same,Potency,[4],inactive
same,outcome,[5],inactive
same,Potency,[6],inactive
same,outcome,[9],inactive
same,activation,[7],0.75% (inactive)
same,outcome,[8],inactive
O=c1ccc2ccc(O)c(O)c2o1,outcome,[1],inactive
same,outcome,[2],inactive
same,Potency,[4],inactive
same,Potency,[6],inactive
same,activation,[7],-0.188% (inactive)
same,Potency,[10],inactive
same,viability change,[10],21%
same,outcome,[8],inactive
C[C@H](Cc1ccc(O)c(O)c1)[C@@H](C)Cc1ccc(O)c(O)c1,outcome,[1],inactive
same,outcome,[2],inactive
same,Potency,[4],inactive
same,Potency,[6],inactive
same,outcome,[8],inactive
Nc1nc(OCc2ccccc2)c2[nH]cnc2n1,outcome,[1],inactive
same,outcome,[2],inactive
same,Potency,[3],inactive
same,Potency,[4],inactive
same,outcome,[9],inactive
same,activation,[7],-2.94% (inactive)
same,Potency,[10],inactive
same,viability change,[10],10.1%
same,outcome,[8],inactive
COc1ccccc1N1CCN(CCN(C(=O)C2CCCCC2)c2ccccn2)CC1,outcome,[1],inactive
same,outcome,[2],inactive
same,Potency,[3],inactive
same,Potency,[4],inactive
same,Potency,[6],inactive
same,outcome,[9],inactive
same,activation,[7],-4.06% (inactive)
same,outcome,[8],inactive
C[C@@H](N)C1CCC(C(=O)Nc2ccncc2)CC1 (stereo not given in full),outcome,[1],inactive
same,outcome,[2],inactive
same,Potency,[3],inactive
same,Potency,[4],inactive
same,Potency,[6],inactive
same,activation,[7],1.06% (inactive)
same,Potency,[10],inactive
same,viability change,[10],2.27%
same,outcome,[8],inactive
Cc1nc2n(c(=O)c1CCN1CCC(c3noc4cc(F)ccc34)CC1)CCCC2,outcome,[1],inactive
same,outcome,[2],inactive
same,activation,[7],0.938% (inactive)
same,outcome,[8],inactive
O=C(O)c1cccnc1Nc1cccc(C(F)(F)F)c1,outcome,[1],inactive
same,Potency,[3],inactive
same,Potency,[4],inactive
same,Potency,[6],inactive
same,outcome,[9],inactive
same,activation,[7],1.5% (inactive)
same,outcome,[8],inactive
O=C(CCc1ccc(O)cc1)c1c(O)cc(O)cc1O,outcome,[1],inactive
same,outcome,[2],inactive
same,Potency,[3],inactive
same,Potency,[4],inactive
same,Potency,[6],inactive
same,activation,[7],1.75% (inactive)
same,Potency,[10],inactive
same,viability change,[10],-1.1%
same,outcome,[8],inactive
Oc1ccc(-c2nc(-c3ccc(F)cc3)c(-c3ccncc3)[nH]2)cc1,outcome,[1],inactive
same,outcome,[2],inactive
same,Potency,[3],inactive
same,Potency,[4],inactive
same,Potency,[6],inactive
same,activation,[7],-3.81% (inactive)
same,outcome,[8],inactive
Cc1cc(O)c2c(c1)C(=O)c1cc(O)cc(O)c1C2=O,outcome,[1],inactive
same,outcome,[2],inactive
same,Potency,[3],inactive
same,Potency,[4],inactive
same,Potency,[6],inactive
same,outcome,[9],inactive
same,activation,[7],10.2% (inactive)
same,Potency,[10],inactive
same,viability change,[10],-15.1%
same,outcome,[8],inactive
CNC[C@H](O)c1ccc(O)c(O)c1,outcome,[1],inactive
same,outcome,[2],inactive
same,Potency,[3],inactive
same,outcome,[5],inactive
same,Potency,[6],inactive
same,outcome,[9],inactive
same,activation,[7],0.875% (inactive)
same,Potency,[10],inactive
same,viability change,[10],3.45%
same,outcome,[8],inactive
Nc1cc(C(Cl)=C(Cl)Cl)c(S(N)(=O)=O)cc1S(N)(=O)=O,outcome,[5],inactive
Nc1nc(N)c(N=O)c(OCC2CCCCC2)n1,Potency,[3],inactive
same,Potency,[4],inactive
same,outcome,[9],inactive
same,Potency,[10],inactive
same,viability change,[10],-2.98%
Cc1ccc(NC(=O)c2ccc(CN3CCN(C)CC3)cc2)cc1Nc1nccc(-c2cccnc2)n1,outcome,[5],inactive
CCCCC(CC)COC(=O)C(C#N)=C(c1ccccc1)c1ccccc1 (stereo not given),outcome,[5],inactive
Oc1ccc2ccccc2c1SSc1c(O)ccc2ccccc12,Potency,[4],inactive
same,Potency,[6],inactive
same,outcome,[9],inactive
same,Potency,[10],inactive
same,viability change,[10],7.1%
C[C@]12CCC(=O)C=C1CC[C@@H]1[C@H]2[C@@H](O)C[C@@]2(C)[C@H]1CC[C@]2(O)C(=O)CO,outcome,[5],inactive
CC(C)[C@H](N)C(=O)OCCOCn1cnc2c(=O)[nH]c(N)nc21,outcome,[5],inactive
CCOC(=O)C(C)Oc1cccc2c(=O)n(CC(=O)Nc3ccc4c(c3)OCCO4)ccc12 (stereo not given),Potency,[3],inactive
same,Potency,[4],inactive
same,outcome,[9],inactive
same,Potency,[10],inactive
same,viability change,[10],-3.9%
CCCCN(CCCC)CCC(O)c1cc2c(Cl)cc(Cl)cc2c2cc(C(F)(F)F)ccc12 (stereo not given),outcome,[5],inactive
COC(=O)[C@H](Cc1ccccc1)NC(=O)[C@@H](N)CC(=O)O (H-Asp-Phe-OMe),outcome,[5],inactive
COc1cc(OC)c(C(=O)CCCN2CCCC2)c(OC)c1,outcome,[5],inactive
CCC[C@@H]1C[C@@H](C(=O)N[C@@H]([C@H]2O[C@H](SC)[C@H](O)[C@@H](O)[C@H]2O)[C@@H](C)O)N(C)C1,outcome,[5],inactive
CC(C)(S)[C@@H](N)C(=O)O,outcome,[5],inactive
Cc1c(C(=O)NN2CCCCC2)nn(-c2ccc(Cl)cc2Cl)c1-c1ccc(Cl)cc1,outcome,[5],inactive
CC(S)C(=O)NCC(=O)O (stereo not given),outcome,[5],inactive
Cc1cc2c(s1)Nc1ccccc1N=C2N1CCN(C)CC1,outcome,[5],inactive
CCN(CC)C(=S)SSC(=S)N(CC)CC,outcome,[2],inactive
same,Potency,[6],18.3 µM (active)
same,activation,[7],4% (inactive)
same,Potency,[10],inactive
same,viability change,[10],1.38%
same,outcome,[8],inactive
CC(C)c1ccc2oc3nc(N)c(C(=O)O)cc3c(=O)c2c1,outcome,[5],inactive
Cc1ncc([N+](=O)[O-])n1CC(C)O (stereo not given),outcome,[5],inactive
Nc1ccn([C@@H]2O[C@H](CO)[C@@H](O)C2O)c(=O)n1 (stereo not given in full),Potency,[3],inactive
same,Potency,[4],inactive
same,outcome,[5],inactive
same,Potency,[6],inactive
same,outcome,[9],inactive
O=C(NC(Cc1cc(=O)[nH]c2ccccc12)C(=O)O)c1ccc(Cl)cc1 (stereo not given),outcome,[5],inactive
Cc1cc2cc3c(C)cc(=O)oc3c(C)c2o1,outcome,[5],inactive
COc1cc2c(cc1OC)C1CC(=O)C(CC(C)C)CN1CC2 (stereo not given),Potency,[3],inactive
same,Potency,[4],inactive
same,outcome,[5],inactive
same,Potency,[10],inactive
same,viability change,[10],-5.87%
Oc1ccc(OCc2ccccc2)cc1,outcome,[5],inactive
CC1(C)CCC(C)(C)c2cc(NC(=O)c3ccc(C(=O)O)cc3)ccc21,outcome,[5],inactive
N=C(N)c1ccc2cc(OC(=O)c3ccc(N=C(N)N)cc3)ccc2c1,outcome,[5],inactive
Clc1ccc(C(Cn2ccnc2)OCc2ccsc2Cl)c(Cl)c1 (stereo not given),outcome,[5],inactive
Cc1cc(C2CCCCC2)n(O)c(=O)c1,outcome,[5],inactive
